Screening results as filed in PubChem.
ANO1 block: blocks the mouse calcium-activated chloride channel TMEM16A; Q8BHY3; HEK293 TMEM16A/YFP iodide influx fluorescence, ionomycin; normalized B-score (activity score, 25-100; higher = stronger inhibition) at 10 µM; 310,000 compounds, 1.2% hits;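 active means ratio plate-corrected score three or more library SD toward inhibition, starting fluorescence score within five deviations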;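 further: score derived from kinetic fluorescence span divided by baseline fluorescence per well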
ANO1 activ: activates or potentiates the mouse TMEM16A chloride channel | AID 623877 | 340,000 compounds, 0.3% hits | HEK293 TMEM16A/YFP-H148Q/I152L, iodide quench fluorescence; active compounds read low | B-score at 10 µM | Q8BHY3;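 active means fluorescence-ratio B-score plate-corrected deviation score at least 3 library SD below zero, with starting fluorescence score within 5 deviations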;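 further: channel opened by trigger with iodide after compound preincubation; score built on the fluorescence ratio of max minus min over baseline; more negative score means more quench and so TMEM16A activation or potentiation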
CHT block: human CHT choline transport inhibition; Q9GZV3; CHT-expressing cells, membrane potential dye, choline response; active compounds read low; B-score at 10 µM; 310,000 compounds, 0.86% hits;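 active means B-score over 3 SD under the library average, and starting fluorescence ratio not unusually high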;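 further: choline stimulus applied at its EC90 after an EC20 pre-addition; B-score computed on integrated fluorescence ratio after choline addition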
CHT allo act: allosteric activators of human choline transporter CHT | CHT-expressing cells, membrane potential dye, choline EC20; active compounds read high; LV-AA mutant CHT in HEK293 cells | 310,000 compounds, 0.49% hits | Q9GZV3 | AID 488977 | B-score at 10 µM;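 active means initial fluorescence not abnormally high and integrated response B-score, plate-corrected, over 3 SD above library mean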
TMEM16A reconf: TMEM16A (mouse) chloride channel inhibition, re-confirmation | 2,300 compounds, 39% hits | HEK293 TMEM16A/YFP-H148Q, iodide quench fluorescence; ionomycin added to raise cell calcium | AID 652189 | inhibition, % at 10 µM | shares compounds with ANO1 block;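 active means mean duplicate percent inhibition, scaled so buffer wells are 0 and the reference blocker 100, over three buffer SD above buffer mean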
TMEM16A Ca cntr: counter-screen for TMEM16A inhibitors: effect on calcium mobilization | calcium response (% of ionomycin), % at 10 µM | 2,300 compounds, 2% hits | shares compounds with ANO1 block | TMEM16A/YFP HEK293, Fluo4 calcium mobilization;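 active means duplicate-averaged calcium signal over 20% of the ionomycin maximum, relative to buffer baseline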;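 further: each well's signal is peak minus trough fluorescence divided by its pre-addition baseline; 0% = buffer wells and 100% = ionomycin wells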
YFP-HEK293 quench: acts in parental YFP-HEK293 cells lacking TMEM16A, counter-screen; iodide YFP quench, ionomycin; YFP ratio F(max-min)/F0 at 10 µM; shares compounds with ANO1 block; 2,300 tested, under 10 active;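 active means yellow fluorescent protein signal ratio exceeding the buffer control mean by over 5 SD of those controls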;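 further: ratio is mean of duplicate wells from kinetic YFP trace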
ClC-1 inh: selectivity of TMEM16A inhibitors: inhibition of rat ClC-1 chloride channel; shares compounds with ANO1 block; CHO ClC-1-YFP, iodide influx fluorescence quench; iodide control reads 0, buffer control 100; ratio percent, % at 10 µM; 2,300 tested, under 10 active; AID 652236;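 active means duplicate-mean ratio percent above the mean of iodide-only control wells, which defines zero, plus 5 of their SD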;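 further: higher percent means stronger block of ClC-1 iodide influx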
Target sequence (P35524 whole entry, looked up): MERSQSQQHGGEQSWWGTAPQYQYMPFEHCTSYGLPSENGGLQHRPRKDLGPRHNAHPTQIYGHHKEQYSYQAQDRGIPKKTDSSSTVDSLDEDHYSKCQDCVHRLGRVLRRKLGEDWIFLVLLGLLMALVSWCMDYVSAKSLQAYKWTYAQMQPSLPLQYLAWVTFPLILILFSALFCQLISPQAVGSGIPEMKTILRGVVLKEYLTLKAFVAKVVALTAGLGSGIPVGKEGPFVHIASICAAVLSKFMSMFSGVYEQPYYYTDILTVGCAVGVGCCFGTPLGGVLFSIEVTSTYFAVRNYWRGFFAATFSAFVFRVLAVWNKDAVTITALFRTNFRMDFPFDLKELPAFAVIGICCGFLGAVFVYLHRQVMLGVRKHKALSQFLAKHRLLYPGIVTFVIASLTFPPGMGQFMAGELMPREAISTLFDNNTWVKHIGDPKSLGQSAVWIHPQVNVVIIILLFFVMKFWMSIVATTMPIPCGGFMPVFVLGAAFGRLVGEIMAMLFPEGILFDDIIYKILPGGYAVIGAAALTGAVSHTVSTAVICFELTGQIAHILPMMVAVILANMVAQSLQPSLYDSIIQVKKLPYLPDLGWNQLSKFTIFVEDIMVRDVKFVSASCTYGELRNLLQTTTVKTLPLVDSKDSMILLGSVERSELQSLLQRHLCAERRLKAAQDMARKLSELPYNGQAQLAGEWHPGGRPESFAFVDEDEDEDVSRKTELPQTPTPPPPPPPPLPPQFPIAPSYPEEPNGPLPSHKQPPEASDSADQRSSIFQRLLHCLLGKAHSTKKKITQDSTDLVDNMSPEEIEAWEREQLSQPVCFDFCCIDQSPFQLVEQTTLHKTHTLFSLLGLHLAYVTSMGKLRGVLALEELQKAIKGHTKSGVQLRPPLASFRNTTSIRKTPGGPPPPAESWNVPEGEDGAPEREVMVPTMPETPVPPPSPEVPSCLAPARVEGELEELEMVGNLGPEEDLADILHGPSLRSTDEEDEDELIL
An asterisk follows results filed as active; i = inactive; x = no result given. Rows were chosen to be rich in hits. Some 2.3% of all compounds tested hit in one or more screens of this group.

SMILES | ANO1 block | ANO1 activ | CHT block | CHT allo act | TMEM16A reconf | TMEM16A Ca cntr | YFP-HEK293 quench | ClC-1 inh
COCCCNC(=O)C1CC(=O)N(Cc2ccc(OC)cc2)C1 (stereo unspecified) | i | i | i | i | x | x | x | x
O=C(c1cccc(S(=O)(=O)Nc2ccccc2Cl)c1)N1CCCCCC1 | i | i | i | i | x | x | x | x
Cc1c(Cl)cccc1NC(=S)NNc1ncc(C(F)(F)F)cc1Cl | 25* | i | -5.3* | i | 40%* | i | -1.2 | -13
CSc1ccccc1OCc1cc(C(=O)N2CCSCC2)no1 | i | i | i | i | x | x | x | x
CC1(C)CC2CC(C)(CN2S(=O)(=O)c2ccc(N)cc2)C1 (stereo unspecified) | 25* | i | i | i | i | i | -0.92 | 0
O=C(Cn1nc(-c2ccccc2Cl)ccc1=O)Nc1ccccc1-c1ccccc1 | i | i | i | i | x | x | x | x
O=[N+]([O-])c1cccc(/C=C/C=N/Nc2nc(N3CCCCC3)nc(N3CCCCC3)n2)c1 | i | i | i | i | x | x | x | x
O=C(Nc1ccn(Cc2ccccc2)n1)c1ccc2c(c1)OCO2 | i | i | i | i | x | x | x | x
Cc1csc(NC(=O)CCC(=O)N(CC(=O)NC2CCCCC2)c2ccccc2)n1 | i | i | i | i | x | x | x | x
Cc1ccc(NC(=S)NNC(=O)c2ccc(N3CCOCC3)c([N+](=O)[O-])c2)cc1Cl | 25* | i | i | i | 26%* | i | -1.1 | -6
O=S(=O)(c1ccc2ccccc2c1)N1CCC(c2nc(-c3ccncc3)no2)CC1 | 100* | i | i | i | 17%* | i | -0.93 | -6
O=C(Nc1cccnc1)c1ccc(CN2CCc3ccccc3C2)cc1 | 25* | i | i | i | 22%* | i | -0.94 | -4
COC(=O)c1ccc(COc2cccc3c2CCN(Cc2cccc(C)c2)C3=O)o1 | 25* | i | i | i | 19%* | i | -1.2 | -4
CC1C(=O)Nc2ccccc2N1C(=O)C1CC1 (stereo unspecified) | 25* | i | i | i | i | i | -0.91 | -14
CC1=CC(C)(C)N(C(=O)c2ccc(F)cc2)c2cc3c(cc21)OCO3 | 100* | i | i | i | 58%* | i | -1 | -13
Cc1cc(C)nc(N2CCN(c3ncnc4c3cnn4Cc3ccc(Cl)cc3Cl)CC2)n1 | 100* | x | i | i | 28%* | i | -1 | -20
CC12CC3(C)CC(C)(C1)CC(C(=O)NC1=NCCS1)(C2)C3 | 25* | i | i | i | i | i | -1.1 | -4
CC(C)(C)c1cc(C(c2cccnc2)N2CCN(CCO)CC2)cc(C(C)(C)C)c1O (stereo unspecified) | 100* | i | i | i | 68%* | i | -1.1 | -42
CCN1C(=O)C(C(=O)c2ccccc2)SC1=S (stereo unspecified) | i | i | i | i | x | x | x | x
CCn1c(SCC(=O)c2ccc3c(c2)OCCO3)nnc1C(C)C | i | i | i | i | i | i | -1 | -8
Cc1ccc(NC(=O)C(C)NS(=O)(=O)c2ccc(F)cc2)cc1C (stereo unspecified) | 25* | i | i | i | i | i | -1.3 | -16
Cc1nnc(SCC(=O)Nc2nc(-c3ccccc3)cs2)n1N | 100* | i | i | i | i | i | -1 | -10
COc1ccc(C/C(C)=N\NC(=O)c2cn(C)c3ccccc23)cc1OC | i | i | i | i | x | x | x | x
CCN(CC)Cc1c(O)ccc2occ(C(=O)c3ccccc3)c12 | i | i | i | i | x | x | x | x
